# PubChem BioAssay AID2156 (Johns Hopkins Ion Channel Center, 2009)
# Out of some 310,000 compounds screened, about 3,400 (1.1%) were called active. The sample holds actives, similar compounds and a random draw of the others, so the mix is not that of the screen.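 How the source made its calls: active means fluorescence ratio B-score at most minus 3 library SDs, with starting brightness B-score within 2 library SDs (cut at about -5.5 in these data); inactive means the rest, inconclusive results apart.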
# Molecular target: Potassium voltage-gated channel subfamily KQT member 2 (Rattus norvegicus) (UniProt O88943)
# Assay: KCNQ2 channel blockers in CHO-K1 cells – cell-based, FluxOR thallium flux, B-score, primary screen (AID 2156)
# Conditions: 20 min, at 10 µM; active compounds read low
# Sequence of Potassium voltage-gated channel subfamily KQT member 2 (Rattus norvegicus) (O88943 whole entry, looked up): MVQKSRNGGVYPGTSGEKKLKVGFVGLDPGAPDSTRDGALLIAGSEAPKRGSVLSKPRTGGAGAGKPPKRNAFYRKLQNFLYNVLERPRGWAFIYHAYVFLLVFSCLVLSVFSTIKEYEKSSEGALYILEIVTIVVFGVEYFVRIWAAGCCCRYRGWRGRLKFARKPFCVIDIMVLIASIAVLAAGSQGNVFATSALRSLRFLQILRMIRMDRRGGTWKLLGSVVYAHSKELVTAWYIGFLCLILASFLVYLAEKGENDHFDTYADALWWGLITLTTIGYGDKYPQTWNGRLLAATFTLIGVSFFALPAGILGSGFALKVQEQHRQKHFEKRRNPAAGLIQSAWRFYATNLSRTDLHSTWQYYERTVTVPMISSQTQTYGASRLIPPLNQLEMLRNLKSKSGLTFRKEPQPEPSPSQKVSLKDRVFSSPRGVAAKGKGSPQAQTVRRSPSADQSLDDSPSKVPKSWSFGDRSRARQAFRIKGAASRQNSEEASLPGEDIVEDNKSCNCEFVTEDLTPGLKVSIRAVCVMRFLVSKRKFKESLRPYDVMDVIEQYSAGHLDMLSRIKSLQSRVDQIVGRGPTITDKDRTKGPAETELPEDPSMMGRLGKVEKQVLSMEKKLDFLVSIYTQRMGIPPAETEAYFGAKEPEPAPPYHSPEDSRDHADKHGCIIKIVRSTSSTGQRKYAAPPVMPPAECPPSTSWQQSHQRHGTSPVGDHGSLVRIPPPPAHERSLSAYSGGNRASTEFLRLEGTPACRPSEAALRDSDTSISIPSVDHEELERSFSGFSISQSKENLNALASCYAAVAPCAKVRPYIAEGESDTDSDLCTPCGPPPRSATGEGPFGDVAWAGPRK
row,Structure (SMILES),B-score
1,O=C(c1ccccc1)c1cc(-c2ccccn2)c(N2CCOCC2)s1,-0.1 (inactive)
2,COCCNC(=O)COc1ccccc1C,-1.11 (inactive)
3,CCc1noc(C)c1C(=O)Nc1nc(-c2ccccc2)cs1,-0.22 (inactive)
4,CCOc1ccc(NC(=O)N(CCC(C)C)C(C)c2ccco2)cc1 (configuration not stated),-2.46 (inactive)
5,CNS(=O)(=O)c1cccc(C(=O)NCC2CCCCC2)c1,inactive
6,Cc1cc(Nc2ccc(Br)cc2)nc2ccccc12,inactive
7,c1ccc(-c2nnc(SCc3nc4ccccc4[nH]3)o2)cc1,inactive
8,O=C(Nc1ccc(Cl)c(Cl)c1)N1CC=C(c2ccccc2)CC1,-8.43 (active)
9,COc1ccc(Cc2nnc(SCC(=O)N(c3ccccc3)C(C)C)n(N)c2=O)cc1,-2.15 (inactive)
10,Cc1ccc(C(C)C)cc1OCC(=O)Nc1ccccc1N1CCCC1,-8.31 (active)
11,O=C(NCc1ccccn1)Nc1ccc(Cl)cc1,inactive
12,O=C(COC(=O)c1ncc(Cl)c(Cl)c1Cl)NCc1cccs1,-2.02 (inactive)
13,CCOc1ccc(NS(=O)(=O)c2ccc(C(=O)NC3CCN(Cc4ccccc4)CC3)cc2)cc1,inactive
14,O=C(Cc1cccc2ccccc12)NCCC1=CCCCC1,-0.18 (inactive)
15,CCOn1c(SC(C)C)nc2ccccc2c1=O,-2.44 (inactive)
16,CC1(C)C=Cc2c(ccc3c2OC[C@@H](c2ccc(O)cc2O)C3)O1,-5.7 (active)
17,COc1ccc(N2CCN(S(=O)(=O)c3cc4c5c(c3)C(C)C(=O)N5CCC4)CC2)cc1 (configuration not stated),inactive
18,CC(C)C(NC(=O)OCc1ccccc1)C(=O)OCC(=O)N1C(C)CCCC1C (configuration not stated),-8.16 (active)
19,CC12CCC(=O)N1C(C(=O)Nc1ccc(F)c(F)c1F)CS2 (configuration not stated),inactive

row,Structure (SMILES),B-score
1,O=C(COC(=O)Cc1ccccc1F)NNC(=O)c1ccc(Cl)cc1,inactive
2,CCC/C=C(\CCC)C(NC(=O)Cc1ccccc1)c1ccc(C(=O)OC)cc1 (configuration not stated),-7.39 (active)
3,Cc1ccccc1C(=O)Nc1ccccc1NC(=O)c1ccccc1C,inactive
4,Cc1ccc(N2C(=O)CC(Nc3cccc4ccccc34)C2=O)cc1 (configuration not stated),-1.06 (inactive)
5,Cc1ccc(CNC(=O)CN2CCN(Cc3ccc(Cl)cc3)C2=O)cc1,-0.18 (inactive)
6,CCC(=O)N1CCN(c2ccccc2NC(=O)COc2cccc(C)c2C)CC1,-4.29 (inactive)
7,Cc1ccc(-c2nc3ccccc3[nH]2)cc1N,-0.17 (inactive)
8,COc1ccc(-c2ccc3nnc(SCC(=O)Nc4ccc(NC(C)=O)cc4)n3n2)cc1,-0.47 (inactive)
9,COC(=O)C1=C(C)N(c2ccc(Br)cc2)C(=O)/C1=C\c1ccco1,-1.96 (inactive)
10,COC(=O)[C@H](C)[C@H]1C[C@]1(C)[C@H](NC(=O)OCc1ccccc1)c1ccccc1,-3.52 (inactive)
11,COc1ccccc1C(=O)Nc1ccc(Nc2ccccc2)cc1,inactive
12,COc1ccc(-c2n[nH]c(C)c2-c2ccccc2OC)c(O)c1,inactive
13,CC(=O)c1c(C)[nH]c(C(=O)CN2C(=O)NC(C)(C)C2=O)c1C,inactive
14,O=C(CN1CCCCCC1)N1c2ccccc2Sc2ccc(C(F)(F)F)cc21,-3.82 (inactive)
15,CCN1CCN(CCNC(=O)c2ccc3c(c2)NC(=O)/C(=C\c2ccc(OC)c(OC)c2)S3)CC1,-0.06 (inactive)
16,COc1ccc(-c2nc(N)ncc2-c2ccc(Cl)cc2)c(O)c1,-0.21 (inactive)
17,CC1C(=O)N2CCCc3cc(S(=O)(=O)NCc4ccc(F)cc4)cc1c32 (configuration not stated),inactive
18,CCOC(=O)c1c(NC(=O)C(C)Sc2c[nH]c3ccccc23)sc2c1CCC2 (configuration not stated),-4.14 (inactive)
19,COc1ccc2c(c1)O/C(=C\c1ccccc1O)C2=O,-0.61 (inactive)

row,Structure (SMILES),B-score
1,CCC(C)n1c(-c2cc(OC)c(OC)c(OC)c2)nc2nc3ccccc3nc21 (configuration not stated),-6.81 (active)
2,Cc1cccc(C)c1NC(=O)CNC(=O)c1c(C)nn(-c2ccccc2)c1C,-1.69 (inactive)
3,Cc1ccc(S(=O)(=O)NNC(=S)NC(C)(C)C)cc1,-0.78 (inactive)
4,CCOC(=O)N1CCN(C(=O)c2ccccc2SCC(=O)NCC2CCCCC2)CC1,inactive
5,CCCCCCCCCCCCN1C(=O)CSC1c1cccnc1 (configuration not stated),-6.52 (active)
6,COc1cc(C(=O)OCC(=O)N(CC(C)C)C2CCS(=O)(=O)C2)ccc1OCC(C)C (configuration not stated),inactive
7,Cc1ccc(S(=O)(=O)N2CCOCC2)cc1C(=O)Nc1ccccc1N1CCCC1,-6.63 (active)
8,O=C1CC2(CCN(C(=O)COc3ccc(F)cc3)CC2)Oc2ccccc21,inactive
9,CCOc1ccc2ccccc2c1/C=N/NC(=O)c1c(C)cc(C)[nH]c1=O,-2 (inactive)
10,Clc1ccccc1SCc1nc2ccccc2[nH]1,-5.77 (active)
11,Cc1csc(=O)n1CC(=O)OCC(=O)N(CC(C)C)c1c(N)n(Cc2ccccc2)c(=O)[nH]c1=O,inactive
12,CC(=O)N1CCN(C(=O)c2cc(-c3ccc(C)o3)nc3ccccc23)CC1,inactive
13,O=C(O)c1ccccc1C(=O)Nc1ccccc1[N+](=O)[O-],-1 (inactive)
14,CC(Sc1nn(-c2ccc(Cl)cc2)c(=S)s1)C(=O)NCC1CCCO1 (configuration not stated),-0.45 (inactive)
15,COc1cccc(-c2cc3nc4c(c(N5CCC6(CC5)OCCO6)n3n2)CCCC4)c1,-5.95 (active)
16,Cc1ccc(Cl)cc1NC(=O)c1ccccn1,-3.49 (inactive)
17,Cc1sc(NC(=O)c2ccc3ncsc3c2)c(C(N)=O)c1C,inactive
18,O=C(OCC(=O)N(CCc1ccccc1)Cc1ccccc1)c1ccccc1[N+](=O)[O-],-6.77 (active)
19,O=C(NCc1ccccc1Cl)C1CCCN1S(=O)(=O)c1ccc(F)cc1 (configuration not stated),-6.35 (active)
